Measured values: PubChem BioAssay (NCATS)
Results filed as inconclusive are left out. Active and inactive are the calls of the source. Calls follow the shape of the dose curve; as a rule, active = well fitted curve in the direction sought with a large enough effect; inconclusive = small, poorly fitted or top-dose-only effect, or another doubt; inactive = no such curve, though single readings can be large; an effect the other way counts as inactive or inconclusive.

What was measured:
[1] = molecular target: ATP-dependent 6-phosphofructokinase (Trypanosoma brucei brucei) (UniProt O15648); assay: qHTS Assay to Find Inhibitors of T. brucei phosphofructokinase: hit validation (AID 492961);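 also: luminescence reports ADP formed as PFK phosphorylates fructose-6-phosphate with ATP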
Procedure, shortened: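 PFK 1.25 nM, F6P 0.5 mM, ATP 0.1 mM, MgCl2 5 mM, 0.1 M TEA pH 8.0, Tween20 0.01%, BSA 0.1%; 45 min RT. ADP-Glo two-step detection, luminescence. qHTS titration; curve fitting with curve-class categorization.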

[2] = S16 Schwann cell PMP22 intronic element firefly luciferase assay (AID 624032); also: nearly all actives have a fitted effect of over 30% in size
Procedure, shortened: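 Rat S16 Schwann cells stably carrying a PMP22 intronic element-driven Fluc reporter were seeded overnight, then exposed to compounds for 24 h at 37 °C. Luminescence was normalized to PTC124 (positive control) and DMSO (0% activity).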

7G8 = assay: qHTS profiling for inhibitors of Plasmodium falciparum proliferation (AID 504749); also: nearly all actives have a fitted effect of over 60% in size; also: potency is read from the fitted curve at half-maximal effect; settings: P. falciparum in erythrocytes, SYBR Green DNA, 72 h; series mostly up to 12.8 µM
Procedure, shortened: (§1)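 Fluorescence of SYBR Green-bound parasite DNA, read at 485/535 nm, served as the growth measure. Infected erythrocytes were cultured with compound 72 h; artemisinin (0.29 uM) and DMSO wells defined the normalization range.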

AA1029 = assay: as above; settings: P. falciparum in erythrocytes, SYBR Green DNA, 72 h; series mostly up to 12.8 µM
Procedure, shortened: as §1

CP194 = assay: as above; settings: P. falciparum in erythrocytes, SYBR Green DNA, 72 h; series mostly up to 12.8 µM
Procedure, shortened: as §1

CP203 = assay: as above; settings: P. falciparum in erythrocytes, SYBR Green DNA, 72 h; series mostly up to 12.8 µM
Procedure, shortened: as §1

CP211 = assay: as above; settings: P. falciparum in erythrocytes, SYBR Green DNA, 72 h; series mostly up to 12.8 µM
Procedure, shortened: as §1

CP215 = assay: as above; settings: P. falciparum in erythrocytes, SYBR Green DNA, 72 h; series mostly up to 12.8 µM
Procedure, shortened: as §1

CP265 = assay: as above; settings: P. falciparum in erythrocytes, SYBR Green DNA, 72 h; series mostly up to 12.8 µM
Procedure, shortened: as §1

CP291 = assay: as above; settings: P. falciparum in erythrocytes, SYBR Green DNA, 72 h; series mostly up to 12.8 µM
Procedure, shortened: as §1

CP335 = assay: as above; settings: P. falciparum in erythrocytes, SYBR Green DNA, 72 h; series mostly up to 12.8 µM
Procedure, shortened: as §1

DIV30 = assay: as above; settings: P. falciparum in erythrocytes, SYBR Green DNA, 72 h; series mostly up to 12.8 µM
Procedure, shortened: as §1

P93_24 = assay: as above; settings: P. falciparum in erythrocytes, SYBR Green DNA, 72 h; series mostly up to 12.8 µM
Procedure, shortened: as §1

P94_40 = assay: as above; settings: P. falciparum in erythrocytes, SYBR Green DNA, 72 h; series mostly up to 12.8 µM
Procedure, shortened: as §1

PC26 = assay: as above; settings: P. falciparum in erythrocytes, SYBR Green DNA, 72 h; series mostly up to 12.8 µM
Procedure, shortened: as §1

[3] = molecular target: Cytochrome P450 3A4 (Homo sapiens) (UniProt P08684); assay: qHTS Assay for Activators of Cytochrome P450 3A4 (AID 885); also: nearly all actives have a fitted effect of over 65% in size
Procedure, shortened: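 Luminescent readout of luciferin formed from 25 uM Luciferin-PPXE (KM level) by 20 nM CYP3A4 in 200 mM KPO4, with 60 min NADPH-driven reaction at room temperature after 10 min compound exposure. Ketoconazole (57 uM) defined 100% inhibition.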

[4] = molecular target: Cytochrome P450 2D6 (Homo sapiens) (UniProt P10635); assay: qHTS Assay for Inhibitors and Substrates of Cytochrome P450 2D6 (AID 891); also: nearly all actives have a fitted effect of over 60% in size; also: potency is read from the fitted curve at half-maximal effect
Procedure, shortened: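 Luminescent read-out of luciferin formed by 5 nM human CYP2D6 demethylating 30 uM Luciferin-ME EGE (Km level) over 60 min at room temperature after NADPH regeneration addition. Data normalized to full inhibition by 1.43 uM quinidine.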

[5] = molecular target: Cytochrome P450 2C9 (Homo sapiens) (UniProt P11712); assay: qHTS Assay for Inhibitors and Substrates of Cytochrome P450 2C9 (AID 883); also: nearly all actives have a fitted effect of over 60% in size
Procedure, shortened: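 Human CYP2C9 (10nM) hydroxylated Luciferin-H (100uM, at its KM) to luciferin in 25mM KPO4. Compound was preincubated 10 min at 37C, then NADPH regeneration started a 60 min reaction at 37C. Luminescence was read after detection reagent, normalized to 57uM sulphaphenazole.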

[6] = molecular target: Cytochrome P450 3A4 (Homo sapiens) (UniProt P08684); assay: qHTS Assay for Inhibitors and Substrates of Cytochrome P450 3A4 (AID 884); also: nearly all actives have a fitted effect of over 50% in size; also: potency is read from the fitted curve at half-maximal effect
Procedure, shortened: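 Luminescent readout of luciferin produced by CYP3A4 (20 nM) dealkylation of Luciferin-PPXE, 25 uM (its KM). NADPH-driven reaction ran 60 min at RT after 10 min compound preincubation; data scaled to 57 uM ketoconazole as 100% inhibition.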

Measured: Potency

Chain of ATP-dependent 6-phosphofructokinase (Trypanosoma brucei brucei) (O15648 whole entry, looked up): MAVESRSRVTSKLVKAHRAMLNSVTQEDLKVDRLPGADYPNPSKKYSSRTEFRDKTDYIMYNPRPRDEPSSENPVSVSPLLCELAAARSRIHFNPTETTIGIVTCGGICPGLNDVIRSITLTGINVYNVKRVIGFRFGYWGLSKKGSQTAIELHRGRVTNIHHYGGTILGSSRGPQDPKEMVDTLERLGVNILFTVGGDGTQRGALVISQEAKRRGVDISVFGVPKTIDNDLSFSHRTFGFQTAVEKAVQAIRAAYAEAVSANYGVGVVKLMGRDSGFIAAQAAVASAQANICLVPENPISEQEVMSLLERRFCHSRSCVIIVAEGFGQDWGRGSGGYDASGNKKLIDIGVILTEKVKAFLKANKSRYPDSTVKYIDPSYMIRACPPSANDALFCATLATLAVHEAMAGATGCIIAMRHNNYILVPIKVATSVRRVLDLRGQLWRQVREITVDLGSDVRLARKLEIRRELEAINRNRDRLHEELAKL
Chain of Cytochrome P450 3A4 (Homo sapiens) (P08684 whole entry, looked up): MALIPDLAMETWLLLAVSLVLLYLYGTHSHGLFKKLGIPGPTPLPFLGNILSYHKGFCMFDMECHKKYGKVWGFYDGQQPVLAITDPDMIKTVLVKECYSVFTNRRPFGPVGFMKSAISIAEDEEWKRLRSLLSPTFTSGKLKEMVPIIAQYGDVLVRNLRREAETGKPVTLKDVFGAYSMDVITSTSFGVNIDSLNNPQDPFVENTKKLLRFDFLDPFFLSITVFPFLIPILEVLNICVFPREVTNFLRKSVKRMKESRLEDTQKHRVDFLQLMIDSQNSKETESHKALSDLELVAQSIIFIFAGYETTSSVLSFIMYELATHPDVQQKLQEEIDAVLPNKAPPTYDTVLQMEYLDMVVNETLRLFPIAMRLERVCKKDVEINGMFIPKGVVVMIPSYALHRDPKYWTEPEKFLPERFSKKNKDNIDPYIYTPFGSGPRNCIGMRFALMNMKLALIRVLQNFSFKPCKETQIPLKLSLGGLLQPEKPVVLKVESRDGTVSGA
Chain of Cytochrome P450 2D6 (Homo sapiens) (P10635 whole entry, looked up): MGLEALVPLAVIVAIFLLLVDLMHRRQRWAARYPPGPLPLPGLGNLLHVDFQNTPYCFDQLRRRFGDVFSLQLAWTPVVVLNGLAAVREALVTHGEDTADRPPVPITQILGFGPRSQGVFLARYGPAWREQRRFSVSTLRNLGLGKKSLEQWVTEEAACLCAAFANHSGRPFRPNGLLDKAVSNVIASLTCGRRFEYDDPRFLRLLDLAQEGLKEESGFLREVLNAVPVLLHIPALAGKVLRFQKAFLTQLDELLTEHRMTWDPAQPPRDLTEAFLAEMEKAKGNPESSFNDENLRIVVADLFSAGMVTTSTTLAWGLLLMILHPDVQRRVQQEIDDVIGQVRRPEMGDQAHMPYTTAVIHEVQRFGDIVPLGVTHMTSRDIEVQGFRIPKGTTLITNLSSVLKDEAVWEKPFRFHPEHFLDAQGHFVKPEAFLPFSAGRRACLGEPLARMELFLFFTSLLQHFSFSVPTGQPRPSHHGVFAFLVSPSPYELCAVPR
Chain of Cytochrome P450 2C9 (Homo sapiens) (P11712 whole entry, looked up): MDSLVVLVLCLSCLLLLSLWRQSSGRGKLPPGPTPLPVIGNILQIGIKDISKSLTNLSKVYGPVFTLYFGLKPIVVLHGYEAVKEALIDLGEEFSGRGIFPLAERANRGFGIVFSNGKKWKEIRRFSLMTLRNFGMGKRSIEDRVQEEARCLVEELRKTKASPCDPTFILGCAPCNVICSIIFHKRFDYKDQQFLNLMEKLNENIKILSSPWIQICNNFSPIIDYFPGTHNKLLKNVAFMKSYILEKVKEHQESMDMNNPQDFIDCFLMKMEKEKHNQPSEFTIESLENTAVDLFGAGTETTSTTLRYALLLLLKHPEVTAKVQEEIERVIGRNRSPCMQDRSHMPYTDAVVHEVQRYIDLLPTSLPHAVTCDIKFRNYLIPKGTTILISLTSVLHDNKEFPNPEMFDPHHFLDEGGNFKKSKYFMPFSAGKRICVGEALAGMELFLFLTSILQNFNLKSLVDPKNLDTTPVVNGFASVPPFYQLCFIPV

CN[C@H]1[C@H](O)[C@@H](O[C@@H]2[C@H](O)[C@@H](O[C@H]3OC(CN)=CC[C@H]3N)[C@@H](N)C[C@H]2N)OC[C@@]1(C)O
not listed: [3] | [4] | [5] | [6]
inactive: all other assays above

CN(C)CCOC(=O)[C@@H](c1ccccc1)C1(O)CCCC1
not listed: [2] | P93_24 | PC26 | [3] | [4] | [5] | [6]
inactive: all other assays above

CNCCC=C1c2ccccc2C=Cc2ccccc21
active: [4] 5.01 µM
inactive: [3]

C[C@H]1CC[C@@H]2[C@@H](C)[C@H]3[C@H](C[C@H]4[C@@H]5CC=C6C[C@@H](O[C@]7(O[C@H]8O[C@@H](C)[C@@H](O)[C@@H](O)[C@@H]8O)C[C@@H](O[C@@H]8O[C@H](CO)[C@@H](O)[C@H](O)[C@@H]8O)[C@@H](O)[C@H](CO)O7)CC[C@]6(C)[C@H]5CC[C@@]34C)N2C1
inactive: [5] | [6] | [4]

CC(=O)O[C@H]1C[C@@]2(C)[C@H](C[C@@H](O)[C@H]3[C@@]4(C)CC[C@@H](O)[C@@H](C)[C@H]4CC[C@@]32C)C1=C(CCC=C(C)C)C(=O)O
not listed: 7G8 | [3] | [4] | [5] | [6]
inactive: all other assays above

COc1cc2nc(N3CCN(C(=O)[C@@H]4COc5ccccc5O4)CC3)nc(N)c2cc1OC
active: 7G8 7.08 µM
inactive: [2] | CP215 | CP265

NCc1ccccc1CC(=O)N[C@@H]1C(=O)N2C(C(=O)O)=C(CSc3nnnn3CC(=O)O)CS[C@@H]12
not listed: DIV30 | [3] | [4] | [5] | [6]
inactive: all other assays above

COc1cc2cc3c4cc(OC)c(OC)cc4cc[n+]3c(C)c2cc1OC
active: [6] 15.8 µM
inactive: [3]

C[C@@H]1O[C@H](O[C@@H]2\C=C/C=C\C=C/C=C\C[C@H](C)OC(=O)/C=C\[C@H]3O[C@@H]3C[C@H](O)C[C@]3(O)C[C@@H](O)[C@@H](C(=O)O)[C@H](C2)O3)[C@@H](O)[C@H](N)[C@@H]1O (stereo in doubt)
not listed: [1] | [2] | [3] | [4] | [5] | [6]
inactive: all other assays above

CC(C)(C)NC(=O)[C@@H]1CC[C@@H]2[C@@H]3CC[C@@H]4NC(=O)C=C[C@@]4(C)[C@H]3CC[C@]21C
not listed: [1] | [2] | 7G8 | [3] | [4] | [5] | [6]
inactive: all other assays above

COc1ccc(OC)c([C@H](O)CNC(=O)CN)c1
not listed: [2] | [3] | [4] | [5] | [6]
inactive: all other assays above

Cn1nnnc1SCC1=C(C(=O)O)N2C(=O)[C@@H](NC(=O)[C@@H](O)c3ccccc3)[C@@H]2SC1
not listed: 7G8 | CP291 | [3] | [4] | [5] | [6]
inactive: all other assays above

Cc1onc(-c2ccccc2Cl)c1C(=O)N[C@H]1C(=O)N2[C@H]1SC(C)(C)[C@H]2C(=O)O
not listed: [2] | 7G8 | [3] | [4] | [5] | [6]
inactive: all other assays above

CCN[C@@H]1CN(CCCOC)S(=O)(=O)c2sc(S(N)(=O)=O)cc21
not listed: P94_40 | [3] | [4] | [5] | [6]
inactive: all other assays above
